“And” between values parts separate entries of the source, which are not always exact repeats. Identical values can stand only once. Out of some 260,000 compounds screened, about 1,500 (0.58%) were called active. Not shown: some 5% with an inconclusive outcome.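 The calls were made as follows: active = inhibition above a set limit at one or more doses, reproduced on every date tested; inconclusive = results disagree between test dates, or hit never tested in dose response; inactive = the rest.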 Not all results are given here. Entries with a potency or affinity are not part of this list.
Target: Virion infectivity factor (Human immunodeficiency virus type 1 group M subtype B (isolate BH10)) + Virion infectivity factor (Human immunodeficiency virus type 1 group M subtype B (isolate BRU/LAI)) + Virion infectivity factor (Human immunodeficiency virus type 1 group M subtype B (isolate PCV12)) + Virion infectivity factor (Human immunodeficiency virus type 1 group M subtype B (isolate HXB2)) + DNA dC->dU-editing enzyme APOBEC-3G (Homo sapiens) (UniProt P69720+P69721+P69722+P69723+Q9HC16)
Assay: inhibitors of Vif binding to APOBEC3G peptide, primary screen, biochemical, TR-FRET, GST-Vif 1-94, biotin-A3G peptide, dose response retest (AID 1117319);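 also: Vif residues 1-94 fused to GST binding biotinylated APOBEC3G peptide 110-148; 0% = full assay without inhibitor and 100% = GST in place of GST-Vif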
Conditions: active compounds read high

inhibition, inactive:
COc1ccccc1NC(=O)C(C)OC(=O)CN1C(=O)C2CC=CCC2C1=O (stereo unspecified) -6.25%
COc1ccc(CCN2CC(C(=O)N(C)CCn3nc(C)cc3C)CCC2=O)cc1 (stereo unspecified) 6.02%
CCc1ccc(C(=O)O)cc1 0.16%
Cc1ccc(C)n1-c1cccc(C(=O)Nc2ccccc2)c1 18.2%
Cc1cc(C(=O)O)ccc1-n1c(C)cc(C=C2C(=O)c3ccccc3C2=O)c1C -10.7%
Cc1cc(N)ccc1-n1c(C)ccc1C 15.6%
Cc1ccc(C)n1-c1ccc(C(=O)NN)cc1 -3.66%
Cc1cc(C)n(Cc2ccc(C(=O)O)cc2)n1 -1.33%
Cc1ccc(-c2ccccc2)n1-c1cccc(C(=O)O)c1 0.87%
Cc1ccc(-c2ccccc2)n1-c1ccc(C(=O)O)cc1 -4.6%
Cc1cc(C)cc(NC(=O)CCNS(=O)(=O)c2ccc3c(c2)oc(=O)n3C)c1 17.7%
CC1CC(C)(C)NC(=S)N1CCCC(=O)Nc1ccc(Br)cc1 (stereo unspecified) -9.53%
O=C(NC1CCCCC1)C12CC3CC(CC(Cl)(C3)C1)C2 9.37%
COc1ccc(O)c(CN2CC3CCC(CC3)C2)c1 4.35%
COc1ccc(N2CCN(C(=O)COC(=O)CNC(=O)c3ccccc3)CC2)cc1 3.12%
CC1(C)NC(=O)N(CC(=O)NNC(=O)c2ccccc2F)C1=O -5.82%
FC(F)(F)c1cnc(N2CCN(C(=S)NCc3ccccc3)CC2)c(Cl)c1 -5.24%
COc1cc2[nH]c3c(=O)n(N)c(=O)[nH]c3c2cc1OC -6%
O=[N+]([O-])c1ccccc1S(=O)(=O)Nc1ncccn1 5.53%
O=[N+]([O-])c1ccccc1S(=O)(=O)NC1CCCCCCC1 8.73%
CCN(C(=O)COC(=O)c1oc2ccc(OC)cc2c1C)C1CCCCC1 -5.77%
CC1CCCN(C(=O)NC(=O)c2ccc(Cl)cc2)C1 (stereo unspecified) -0.86%
Cc1cc(C)cc(NC(=O)CCNS(=O)(=O)c2cc(Br)cnc2N)c1 -18.9%
Cc1ccc(NC(=O)CCNS(=O)(=O)c2cc(Br)cnc2N)cc1Cl 5.11%
O=C(COC(=O)CCCSc1nc2ccccc2[nH]1)Nc1cccc(F)c1 -3.43%
COC(=O)c1ccc(Cn2nnc3ccccc32)cc1 26.1%
Cc1ccc(S(=O)(=O)N2C(=O)CCC2C(N)=O)cc1 (stereo unspecified) -11.2%
O=C(C1CCCO1)N1CCN(C(=S)NC2CC2)CC1 (stereo unspecified) -5.45%
O=C(C1CCCO1)N1CCC(O)(c2ccccc2)CC1 (stereo unspecified) -9.62%
Cc1c(C)c(C)c(CN2CCSCC2)c(C)c1C 21.2%
CCN(C(=O)CN1CCN(c2ccc(OC)cc2)CC1)c1c(N)n(Cc2ccccc2)c(=O)[nH]c1=O 20.7%
CC(C)CN(C(=O)CN1CCN(c2ccc([N+](=O)[O-])cc2)CC1)c1c(N)n(CC(C)C)c(=O)[nH]c1=O 13.2%
CCN(C(=O)CN1CCN(c2ccccc2)CC1)c1c(N)n(Cc2ccccc2)c(=O)[nH]c1=O -6.89%
CC(=O)c1ccc(N2CCN(CC(=O)N(CC(C)C)c3c(N)n(CC(C)C)c(=O)[nH]c3=O)CC2)cc1 19.2%
Cc1cc(C(C)(C)C)oc1C(=O)N(CC(=O)NC1CCCC1)Cc1ccc(F)cc1 0.27%
CCOC(=O)C1(Cc2cccc(F)c2)CCN(Cc2ccon2)CC1 -4.55%
Cc1ccccc1C(=O)O/N=C1\CCS(=O)(=O)c2sccc21 1.21%
CCCCOc1ccc(S(=O)(=O)Nc2cc(OC)ccc2OC)cc1 1.88%
CCOc1ccc(S(=O)(=O)Nc2cc(OC)ccc2OC)cc1 6.81%
CCOc1ccc(/C=N/NC(=O)CN2CCCCCCC2)cc1 7.01%
COc1ccc(NC(=O)NNC(=O)c2ccc(Cl)cc2Cl)cc1OC 0.67%
COc1cccc(NS(=O)(=O)c2ccc3c(c2)NC(=O)CC(=O)N3)c1 -6.3%
Cc1c(Cl)cccc1NS(=O)(=O)c1ccccc1 -1.9%
O=C(O)c1ccc(NS(=O)(=O)c2ccc3c(c2)C2C=CCC2C(c2ccccc2F)N3)cc1 (stereo unspecified) -10%
O=C(O)c1cccc(S(=O)(=O)Nc2ccccc2Cl)c1 65.8%
CN(C)CCNC(=O)Cn1nc(C(F)F)cc1C1CC1 12.5%
O=C(Nc1nc2c(ccc3ccccc32)s1)c1cc([N+](=O)[O-])ccc1N1CCOCC1 -2.48%
CC(=O)Oc1ccccc1C(=O)N1CCN(S(=O)(=O)c2ccc3ccccc3c2)CC1 -7.33%
Cc1cc(C)n(CC(=O)NNC(=O)c2ccc(S(C)(=O)=O)cc2)n1 -6.9%
CC(=O)c1ccc(NC(=O)Cn2nc(C)cc2C)cc1 1.14%
Cc1nc(C)n(CC(O)COc2ccc(C(=O)c3ccccc3)cc2)n1 (stereo unspecified) 11.5%
CCCc1cc(=O)oc2c(CN3CCCC3)c(O)c(Cl)cc12 8.61%
CCc1cc(=O)oc2cc(C)c(CN3CCCC(C)C3)c(O)c12 (stereo unspecified) 11.2% and 11.8%
CCCc1cc(=O)oc2c(CN3CCCC3)c(O)ccc12 -2.7%
Cc1cc2oc(=O)cc(CN3CCCCC3)c2cc1O -5.08%
Fc1ccc2nc(Nc3ccccc3)sc2c1 -8.41%
CCCCNC(=O)CN1CCN(Cc2ccc3cc(OC)ccc3c2)CC1 -10.8%
CCN1CCc2c(sc3c2c(NCc2ccco2)nc2nnnn23)C1 11.3%
CSc1nc(NCc2ccco2)c2c3c(sc2n1)CN(C)CC3 21.2%
Cc1ccc(OCC(=O)N/N=C2/SCC(=O)N2Cc2ccco2)cc1 11.4%
Cc1ccc(-c2nnc(SCC(=O)NNC(=O)COc3cccc(C)c3)n2C)cc1 -3.33%
